hgDAF-12 ag = H. glycines DAF-12 receptor agonists, primary screen, cell-based, luminescence, HEK293, GAL4 fusion, UAS-luciferase | Nuclear hormone receptor DAF-12 (Heterodera glycines), GAL4 fusion | HEK293 GAL4-hgDAF12 UAS-luciferase reporter, agonist luminescence; normalized to butyrate control | activation, % at 6.8 µM | 370,000 tested, 1.8% active | AID 687014, 2013;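 active = activation above a cutoff set at the mean of all screened compounds plus 3 SD, cut at about 10% in these data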;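 note: 0% = DMSO wells and 100% = sodium butyrate wells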
hcDAF12 agonist = H. contortus DAF-12 nuclear receptor activators, primary screen, cell-based, luminescence, HEK293, lit1-tk-luc reporter | HEK293 hcDAF-12 lit1-tk-luc reporter; 0% DMSO, 100% Δ7-dafachronic acid | activation, % at 6.8 µM | 370,000 tested, 1.4% active;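 active = activation above the mean of all tested compounds plus 3 SD, cut at about 5.5% in these data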;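 note: 100% = response to 3 µM Δ7-dafachronic acid high control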
DAX1 inh-1 = DAX1 (NR0B1) inhibitors, primary screen, cell-based, HEK293, Gal4-DAX1, luciferase luminescence; inhibition, % at 6.75 µM; AID 504766, 2011; Nuclear receptor subfamily 0 group B member 1 (Homo sapiens), P51843; 340,000 tested, 0.99% active; HEK293 Gal4-DAX1 luciferase reporter;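 active = inhibition above the mean over all tested compounds plus 3 SD, cut at about 4.2% in these data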;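 note: 0% = DAX1-transfected cells with DMSO and 100% = empty-vector control cells with DMSO; inhibition shows as a rise in luminescence from relieved DAX1 repression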
Target sequence (P51843 207-470 limits assumed): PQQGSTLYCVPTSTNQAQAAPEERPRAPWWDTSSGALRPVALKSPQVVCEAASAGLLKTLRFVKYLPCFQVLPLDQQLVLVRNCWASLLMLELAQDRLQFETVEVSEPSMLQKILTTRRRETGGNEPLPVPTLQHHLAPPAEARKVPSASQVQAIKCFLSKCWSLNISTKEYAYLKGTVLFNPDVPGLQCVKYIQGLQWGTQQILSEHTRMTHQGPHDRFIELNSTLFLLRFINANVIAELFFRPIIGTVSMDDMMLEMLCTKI
DAX1 inh-2 = DAX1 (NR0B1) inhibitors on StAR promoter, primary screen, cell-based, luminescence, SF-1 (NR5A1), full-length DAX-1. HEK293T StAR-luciferase reporter, SF-1/DAX-1 repression relief. inhibition, % at 6.8 µM. 370,000 tested, 1.1% active;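 active = inhibition above the mean over all tested compounds plus 3 SD, cut at about 3.6% in these data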;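 note: 0% = DAX-1 cells with DMSO and 100% = cells lacking DAX-1 with DMSO; higher inhibition means more luminescence from relief of DAX-1 repression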
ssDAF12 agonist = S. stercoralis DAF-12 nuclear receptor activators, primary screen, cell-based, luminescence, HEK293, GRIP1 co-expression, lit1-tk-luc; Nuclear hormone receptor DAF-12 (Strongyloides stercoralis); HEK293 ssDAF-12/GRIP1 lit1-tk-luc reporter; % of 3 µM dafachronic acid response; 370,000 tested, 1% active; AID 652126, 2013; activation, % at 6.8 µM;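 active = activation above the mean over all tested compounds plus 3 SD, cut at about 0.9% in these data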;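 note: 0% = DMSO-only wells and 100% = 3 µM delta7-dafachronic acid wells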
Active calls of the source: *; x = not tested or not shown. Hits are enriched below; roughly 4.1% of the tested compounds scored in any of these assays.

SMILES | hgDAF-12 ag | hcDAF12 agonist | DAX1 inh-1 | DAX1 inh-2 | ssDAF12 agonist
CC(NC(=O)COC(=O)C1(C)CC1(Cl)Cl)c1ccccc1 (configuration not stated) | 0 | -1 | 2 | 3.6* | -1
Cc1ccc(Nc2cc(C)nc(-c3ccccc3O)n2)cc1 | 13* | 0 | 2 | 0 | -1
C/C(=N\Nc1nncc2ccccc12)c1ccc(C(C)(C)C)cc1 | x | x | 4.9* | x | x
CCOC(=O)C1=C(N)c2ccccc2CC1C1CCCC1 (configuration not stated) | 2 | 0 | 1 | 0 | -2
CCOC(=O)c1ccc(NC(=O)N2CCCCC2)cc1 | x | x | 2 | x | x
COC(=O)CCC(=O)OC1(C)C(=O)C=C2C=C(C3CC3)N(CCc3c[nH]c4ccccc34)C=C2C1=O (configuration not stated) | 1 | 6.3* | 0 | 0 | 0
Cc1cc(C)nc(/N=C(\N)N2CCc3ccccc32)n1 | 11* | 1 | 1 | 1 | -1
O=C(Nc1ccccc1)c1ccc(-c2ccc([N+](=O)[O-])cc2)o1 | 4 | 0 | 1 | 0 | -1
CC(C)(C)C(=O)O/N=C(\N)COc1cccc(Cl)c1 | 5 | 2 | 6.9* | 0 | -1
CCN(Cc1cn(Cc2ccccc2)nn1)S(=O)(=O)c1ccc(F)cc1Br | -1 | -2 | x | -1 | -2
CCOC(=O)C1CCN(C(=O)c2cc(COc3ccc(F)cc3F)on2)CC1 | 12* | 2 | 2 | 3 | 1
O=C(CNS(=O)(=O)c1cccs1)N1CCCCC1 | 0 | 0 | 0 | 0 | -1
CN(C)[C@@H]1CCN(c2cccc3c2S(=O)(=O)N2CC[C@H](C2)O3)C1 | 0 | 0 | x | 0 | -1
CC(S(=O)(=O)c1ccccc1)S(=O)(=O)c1ccccc1 | -3 | -1 | 5.0* | 0 | -1
S=C(NCc1ccc(Cl)cc1)OC1CCC12CCC(c1ccccc1)CC2 (configuration not stated) | -1 | 2 | x | -1 | 0
CC1=C(C(=O)Nc2cc(C(=O)N3CCN(c4ccc(Cl)cc4)CC3)ccc2C)SCCO1 | -2 | -3 | -2 | -4 | -2
CCN=c1scc(-c2ccccc2)n1/N=C/c1ccccn1 | x | x | -4 | x | x
COC(=O)c1ccc(COc2ccc(C(C)(C)C)cc2)o1 | 5 | 1 | 1 | 1 | -1
COc1cc(Cl)ccc1OCc1cc(C(=O)N(C)CC2CCCCO2)no1 (configuration not stated) | 12* | 2 | 1 | 0 | -1
CC(C)CN1C(=O)C[C@@]2(C(=O)N(C)c3ccc(NS(=O)(=O)C4CC4)cc32)C1c1ccccc1 (some centres not stated) | 4 | 0 | x | 1 | -1
COC(=O)C[C@H]1CC[C@@H]2[C@@H](COc3ccc(NC(=O)c4ccccc4)cc3C(=O)N2C)O1 | 3 | 0 | x | 0 | 0
O=S1(=O)C=CCN1Cc1cn(Cc2cccc(Cl)c2)nn1 | 3 | -1 | x | 1 | -1
O=Cc1ccc(OCc2ccc3ccccc3c2)cc1 | 12* | 3 | 0 | 1 | 0
COc1ccc(OCc2cccc(C(=O)Nn3cc([N+](=O)[O-])cn3)c2)cc1 | 11* | 5 | -4 | 2 | 0
Cn1c(SCC(=O)NNC(=O)c2ccccc2O)nnc1-c1ccccc1 | 1 | 6.1* | 0 | 1 | 0
CN(C)C1=NCCN1CC1CCCC1 | 1 | 3 | 0 | 0 | 1.2*
O=C1CCNc2c(Cl)cc(Cl)cc21 | -1 | -1 | 5.0* | 0 | -1
COC(=O)C1=C(C)N(C)C(=NCc2ccc(C(F)(F)F)cc2)NC1c1ccccc1C(F)(F)F (configuration not stated) | 2 | 2 | x | 1 | 1

Compound activity deposited in PubChem BioAssay by The Scripps Research Institute Molecular Screening Center.
